# Rows were chosen to be rich in hits. Some 2.8% of all compounds tested hit in one or more screens of this group.
# proKLK7 act: proKLK7 (human) activation, primary screen; hit rate 0.9% among 370,000; purified proKLK7, EDANS-DABCYL substrate fluorescence; 100% is mature enzyme control, 0% vehicle; activation, % at 7 µM; P49862;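 active means activation above the mean of all tested compounds plus 3 SD, computed per campaign excluding outliers beyond control limits, cut at about 13% in these data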
# Target sequence (P49862 whole entry, looked up): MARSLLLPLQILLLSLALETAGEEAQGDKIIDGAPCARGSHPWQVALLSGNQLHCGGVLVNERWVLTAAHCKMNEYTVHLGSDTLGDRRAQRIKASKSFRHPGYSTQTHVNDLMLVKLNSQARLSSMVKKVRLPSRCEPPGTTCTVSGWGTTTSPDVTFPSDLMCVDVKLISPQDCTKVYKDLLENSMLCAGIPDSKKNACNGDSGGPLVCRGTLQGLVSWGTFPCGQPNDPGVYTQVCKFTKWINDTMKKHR
# PG9 binder: binds the HIV-1 gp120 antibody PG9. TR-FRET gp120-PG9 antibody binding. inhibition, % at 6.7 µM. hit rate 0.43% among 360,000. AID 624416; in the data active means inhibition above about 8.5%
# Rev-erbA mod: modulates human Rev-erb alpha binding to DNA; Rev-erbα–FITC-DNA binding, fluorescence polarization, 90 min; activity, % at 10 µM; P20393; hit rate 0.79% among 370,000;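 active means activity above about 14%, limit read from the data; passing the limit was not always enough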;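 further: 0% = DMSO wells with 35 nM protein and 100% = DMSO wells with 750 nM protein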
# GASC-1 inh: human JMJD2C demethylase inhibition | Q9H3R0 | GST-JMJD2C(1-420) H3K9me3 demethylation, DELFIA europium | inhibition, % at 2.35 µM | hit rate 0.069% among 330,000 | AID 2099;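 active means more than half of a compound's replicate wells show inhibition beyond 50%, single wells judged on their own value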;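 further: signal counts dimethyl H3K9 product captured on neutravidin plate; 0% = median of DMSO wells and 100% = 0.3 times that DMSO median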
# PP5 inh: inhibitors of human protein phosphatase 5 (PP5) | purified PP5c, OMFP substrate fluorescence | inhibition, % at 6.7 µM | hit rate 0.18% among 320,000;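 active means inhibition above the campaign's mean inhibition across all tested compounds plus 3 SD, cut at about 9.5% in these data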;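 further: 0% = DMSO only and 100% = 100 µM cantharidin control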
# Target sequence (P53041 whole entry, looked up): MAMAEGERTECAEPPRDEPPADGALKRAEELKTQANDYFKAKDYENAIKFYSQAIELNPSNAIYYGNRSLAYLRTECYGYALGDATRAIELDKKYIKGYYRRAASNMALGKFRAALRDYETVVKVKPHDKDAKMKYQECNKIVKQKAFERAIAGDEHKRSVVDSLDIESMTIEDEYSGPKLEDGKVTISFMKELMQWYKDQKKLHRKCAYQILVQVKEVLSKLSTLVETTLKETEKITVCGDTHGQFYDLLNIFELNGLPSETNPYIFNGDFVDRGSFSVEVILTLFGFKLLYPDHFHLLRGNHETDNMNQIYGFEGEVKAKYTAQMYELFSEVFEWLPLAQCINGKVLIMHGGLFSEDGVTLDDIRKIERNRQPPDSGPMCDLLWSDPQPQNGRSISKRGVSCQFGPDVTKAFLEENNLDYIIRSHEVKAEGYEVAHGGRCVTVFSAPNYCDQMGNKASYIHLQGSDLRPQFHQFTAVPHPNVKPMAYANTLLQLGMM
# PP1 inh: counter-screen for PP5 inhibitors: inhibitors of human PP1-alpha; P62136; inhibition, % at 6.7 µM; hit rate 0.9% among 320,000; AID 2235; purified PP1alpha, OMFP fluorescence;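 active means inhibition above the mean inhibition of all tested compounds plus 3 SD, computed separately for each screening campaign, cut at about 15% in these data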
# PP5 conf: confirmation of human PP5 phosphatase inhibitors; shares compounds with PP5 inh; hit rate 22% among 460; inhibition, % at 6.7 µM; Purified PP5, fluorogenic phosphatase substrate, fluorescence
# PP1 inh counter: PP1 phosphatase inhibition, counter-screen for PP5 inhibitors | shares compounds with PP5 inh | PP1 enzyme, fluorescent phosphatase substrate | inhibition, % at 6.7 µM | hit rate 4% among 460; in the data active means inhibition above about 16%
# PP1 inh confirm: confirmation of human PP1 phosphatase inhibitors | shares compounds with PP1 inh | purified PP1alpha, OMFP substrate fluorescence | inhibition, % at 6.7 µM | hit rate 52% among 1,900 | AID 2358;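 active means mean PP1 inhibition above a set limit taken from the earlier primary screen, cut at about 15% in these data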
# PP5 counter: counter-screen for PP1 inhibitors: human PP5 phosphatase inhibition | inhibition, % at 6.7 µM | shares compounds with PP1 inh | purified PP5c, OMFP fluorescence | hit rate 4% among 1,900;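 active means mean PP5 inhibition over triplicate wells above about 9.5% taken from the earlier PP1 screen, limit read from the data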
# PG9 bind confirm: PG9 antibody binding, confirmed; TR-FRET PG9 antibody binding, biochemical; shares compounds with PG9 binder; hit rate 90% among 1,500; inhibition, % at 6.7 µM; AID 651571; in the data active means inhibition above about 9%
# PGV04 counter: binds control antibody PGV04 in PG9 binder counter-screen; shares compounds with PG9 binder; TR-FRET PGV04 antibody-gp120 binding, biochemical; inhibition, % at 6.7 µM; hit rate 95% among 1,500; AID 651604
# KLK7 act conf: confirmation of human kallikrein-7 zymogen activators | AID 686949 | shares compounds with proKLK7 act | purified proKLK7, EDANS-DABCYL substrate fluorescence; scaled: vehicle 0, mature enzyme 100 | activation, % at 7 µM | hit rate 68% among 3,200;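 active means activation, as change over the incubation, above the mean of all tested compounds plus 3 SD, cut at about 13% in these data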
# EDANS-DABCYL int: counter-screen for kallikrein-7 activators: EDANS-DABCYL optical interference | shares compounds with proKLK7 act | EDANS-DABCYL substrate fluorescence interference, no enzyme, 4 h; solvent 0%, active enzyme control 100% | activation, % at 7 µM | hit rate 80% among 3,200 | AID 686952;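 active means activation above the all-compound mean plus 3 SD, ignoring values outside control-based bounds, cut at about 4.8% in these data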;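 further: value is the 4 h activation minus the activation read at time zero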
# K7 EDANS ctr: counter-screen for kallikrein-7 activators: EDANS-DABCYL interference, dose response | shares compounds with proKLK7 act | EDANS-DABCYL peptide fluorescence interference, no enzyme | EC50, µM | hit rate 20% among 250;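 active means compounds that raise the fluorescence signal in this interference counterscreen, with EC50 at or below 10 µM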;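 further: intact quenched peptide substrate alone read at 355 nm excitation and 520 nm emission; signal is fluorescence gain from T0 to T4 after four hours at room temperature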
# NR1D1 mod conf: confirmation of modulators of human Rev-erb alpha DNA binding. shares compounds with Rev-erbA mod. activation, % at 25 µM. Rev-erb alpha FITC-DNA binding, fluorescence polarization, 90 min. hit rate 61% among 3,000. AID 1259319;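 active means activation at or above a set limit, or at least 3 SD above the negative control mean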;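 further: 0% = 35 nM protein with DMSO and 100% = 750 nM protein high control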
# Active calls of the source: *; i = inactive; ? = inconclusive; / = no result given. Unless noted, no stated cut-off is given here; in the data, active means inhibition above about 9.5%; inactive means the rest.
SMILES,proKLK7 act,PG9 binder,Rev-erbA mod,GASC-1 inh,PP5 inh,PP1 inh,PP5 conf,PP1 inh counter,PP1 inh confirm,PP5 counter,others
O=c1c2cc(N3CCOCC3)ccc2[nH]c(=S)n1Cc1ccco1,28*,1,-10,17,10*,9,-3,-1,/,/,KLK7 act conf=17*;EDANS-DABCYL int=17*
CC(C)(C)NC(=O)[C@@H](c1cccnc1)N(C(=O)c1ccco1)c1ccc(C(C)(C)C)cc1,/,/,-1,/,/,/,/,/,/,/,
Oc1ccc(N=Cc2ccc(-c3cccs3)s2)cc1,-87,-21,-6,17,11*,3,0,-2,/,/,
Oc1ccccc1C=NN1CCN(Cc2ccccc2)CC1,0,/,-3,/,/,/,/,/,/,/,
Cc1ccc(-c2nnc(N(C)C(=O)C3CCCO3)s2)cn1 (stereo not drawn),3,-3,-2,12,1,-2,/,/,/,/,
N=C1/C(=C\c2coc3ccccc3c2=O)C(=O)N=C2SC(c3ccncc3)=NN12,43*,0,-8,25,-3,34*,/,/,39*,-8,KLK7 act conf=47*;EDANS-DABCYL int=39*;K7 EDANS ctr=i
CN(c1ccc(NC(=O)Cc2cn(C)c3ccccc23)cc1)c1ccccn1,1,-1,-1,/,/,/,/,/,/,/,
COc1ccc(-c2ccc3c(n2)CCCN3S(=O)(=O)c2ccc(C#N)cc2)cc1,0,-2,0,/,/,/,/,/,/,/,
Cc1ccc(-c2cc(C(=O)O)c3cc(Br)ccc3n2)o1,7,14*,-3,-3,-1,2,/,/,/,/,PG9 bind confirm=10*;PGV04 counter=20*
Cn1cnnc1SCc1ccc(C(=O)N=Nc2c(O)n(Cc3ccc(Cl)cc3)c3ccccc23)cc1,1,-3,-2,-17,2,20*,/,/,16*,-2,
O=C(NCCN1CCOCC1)c1c(O)nc2ccccn2c1=O,0,-1,-2,7,1,-3,/,/,/,/,
Cc1nnc(NC(=O)c2cc(-c3ccco3)nc3ccccc23)s1,24*,2,-25,?,-1,30*,/,/,6,0,KLK7 act conf=4;EDANS-DABCYL int=9.9*
CCOC(=O)c1c(NC(=O)C2C3CCC(O3)C2C(=O)O)sc(C)c1-c1ccc(F)cc1 (stereo not drawn),0,6,0,7,13*,4,1,4,/,/,
N#Cc1c(-c2ccco2)cc(-c2ccccn2)nc1N,13*,1,-6,3,2,27*,/,/,7,0,KLK7 act conf=41*;EDANS-DABCYL int=40*
O=C(OCC(=O)N1CCN(C(=O)c2ccco2)CC1)c1cc(-c2ccco2)nc2ccccc12,/,/,-27,38,2,22*,/,/,13,-5,
COc1ccc2nc(C(F)(F)C(F)(F)F)c(C#N)c(N)c2c1,50*,-2,46*,-6,9.8*,6,9,7,/,/,KLK7 act conf=-9;EDANS-DABCYL int=-13;NR1D1 mod conf=28*
O=C(CCCn1c(=O)c2cccn2c2cccnc21)NCc1cccc(Br)c1,0,23*,45*,-1,-1,1,/,/,/,/,PG9 bind confirm=31*;PGV04 counter=41*;NR1D1 mod conf=19*
CC1(C)CC(=O)C2=C(C1)c1c(ccc3ccccc13)NC2c1ccc(OCC(=O)O)cc1 (stereo not drawn),36*,2,2,14,9.8*,-2,-2,1,/,/,KLK7 act conf=23*;EDANS-DABCYL int=18*;K7 EDANS ctr=>23
N#Cc1ccccc1OCC(=O)Nc1nc(-c2ccccn2)cs1,0,1,9,/,/,/,/,/,/,/,
O=C(OCc1cn(Cc2ccc(F)cc2F)nn1)N1CCOCC1,0,/,4,/,/,/,/,/,/,/,
COC(=O)CSc1nnc(-c2n[nH]c3c2CCC3)n1N,0,/,-1,/,/,/,/,/,/,/,
N#Cc1cc2c(nc1SCC(=O)O)CCCCC2,0,-1,-3,3,-1,-3,/,/,/,/,
COCCn1c(N)c(C(=O)NCC2CCCO2)c2nc3ccccc3nc21 (stereo not drawn),13*,1,0,33,13*,4,15*,-4,/,/,KLK7 act conf=-143;EDANS-DABCYL int=-183
CC1=NN(c2ccccc2)C(=O)/C1=C/C=C/C=C/N(C)C,0,-30,51*,-27,10*,3,14*,12,/,/,NR1D1 mod conf=53*
COc1ccc(Cl)cc1NC(=O)c1nnn(CC(=O)Nc2ccc3c(c2)OCO3)c1N,0,10*,-8,4,2,25*,/,/,26*,-5,PG9 bind confirm=20*;PGV04 counter=27*
SMILES,proKLK7 act,PG9 binder,Rev-erbA mod,GASC-1 inh,PP5 inh,PP1 inh,PP5 conf,PP1 inh counter,PP1 inh confirm,PP5 counter,others
N#Cc1ccc(C23CC4(C2)[C@H](CN(Cc2cccnc2)[C@@H]4c2ccccc2)C3c2ccccc2)cc1 (stereo partly drawn),1,0,23*,3,2,20*,/,/,17*,-2,NR1D1 mod conf=29*
O=C(Cn1nnc(N2CCCCC2)n1)NN=Cc1ccccc1O,-38,3,-3,/,/,/,/,/,/,/,
Cc1nc(SCC(=O)c2ccc(Cl)s2)c2oc3ccccc3c2n1,0,1,10,-8,2,-4,/,/,/,/,
C[C@H]1C2CC(OC(=O)Nc3ccccc3C(F)(F)F)C(C2)[C@H]2CCCCN21 (stereo partly drawn),0,/,2,/,/,/,/,/,/,/,
O=c1c2ccc(Cl)cc2[nH]c(=S)n1Cc1cccnc1,0,14*,14,-38,11*,-3,-4,-3,/,/,PG9 bind confirm=12*;PGV04 counter=14*
CN(C(=O)[C@@H]1CC=C[C@@H]2CCN(C3CCCCC3)C(=O)[C@@H]21)c1ccccc1,/,/,-5,/,/,/,/,/,/,/,
